Laboratory results taken from PubChem BioAssay AID2517 (National Center for Advancing Translational Sciences (NCATS), 2010).
Several values for one entry are separate records, joined by “and”; a condition that tells them apart may be missing. Equal values may be shown once. The campaign covered roughly 350,000 compounds. About 1,200 (0.34%) were called active. About 3% were inconclusive and are not listed. Calls follow the shape of the dose curve; as a rule, active = well fitted inhibition curve with a large enough effect; inconclusive = small, poorly fitted or top-dose-only effect; inactive = no such curve, though single readings can be large or run the other way. The full list was thinned out, with actives kept by preference. More than one record can exist for a structure, and the calls need not agree.

Target: DNA repair nuclease/redox regulator APEX1 (Homo sapiens) (UniProt P27695)
Sequence (P27695 whole entry, looked up): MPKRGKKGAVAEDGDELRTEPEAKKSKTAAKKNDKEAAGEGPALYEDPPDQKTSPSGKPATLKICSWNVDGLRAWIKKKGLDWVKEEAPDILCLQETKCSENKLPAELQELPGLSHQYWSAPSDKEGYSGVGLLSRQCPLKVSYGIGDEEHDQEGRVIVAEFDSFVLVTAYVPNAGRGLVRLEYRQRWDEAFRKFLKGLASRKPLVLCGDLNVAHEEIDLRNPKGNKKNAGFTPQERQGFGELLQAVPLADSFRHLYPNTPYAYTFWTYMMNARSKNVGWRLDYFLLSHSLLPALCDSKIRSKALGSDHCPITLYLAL
Test: qHTS Assay for Inhibitors of the Human Apurinic/apyrimidinic Endonuclease 1 (APE1); also: nearly all actives have a fitted effect of over 55% in size;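 as to activity change, negative = inhibition: plate controls were vehicle for no effect and reference inhibitor for full effect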
Conditions: recombinant APE1, TAMRA/BHQ-2 abasic DNA cleavage fluorescence; activity change, negative = inhibition: at 65.8 µM (top of the series)
Text: The apurinic/apyrimidinic endonuclease APE1 is the primary mammalian enzyme responsible for the removal of abasic (or AP) sites in DNA and functions centrally in the base excision DNA repair (BER) pathway. […] Thus, targeting APE1 could improve the efficacy of current treatment paradigms by promoting selective sensitization or protection of diseased and normal cells, respectively.
Inhibition of APE1 activity was screened by utilizing double-stranded short substrate containing tetrahydrofuran (THF) abasic site labeled with rhodamine-type fluorophore (TAMRA) at the 5'-end and with non-fluorescent Black Hole Quencher-2 (BHQ-2) at the opposing 3'-end. An increase in the fluorescence intensity due to incision of the abasic site by APE1 was used to measure the enzyme activity.
NIH Chemical Genomics Center [NCGC]
NIH Molecular Libraries Probe Centers Network [MLPCN]
Assay Provider: David M. Wilson, III, National Institute on Aging, NIH
Three uL of enzyme solution (0.75 nM APE1 final concentration) was dispensed to 1536-well Greiner black solid bottom plates. […] The plates were incubated for 15 min at room temperature, and then 1 uL of substrate solution (50 nM final concentration of TAMRA/BHQ-2) was added to start the reaction. The plates were immediately transferred into ViewLux High-throughput CCD imager (Perkin-Elmer) in order to measure the reaction progress in kinetic mode (three reads every 60 seconds) using 525 nm excitation and 598 nm emission fluorescence protocol. The fluorescence intensity difference between the third and the first time points was used to compute reaction progress. Results were normalized to buffer only columns and NSC13755 positive controls and negative control DMSO treated wells.
Potency is read from the fitted curve at half-maximal effect.

Row | Structure (SMILES) | Potency | activity change, negative = inhibition
1 | O=c1ccc2c(-c3ccccc3S(=O)(=O)O)c3ccc(O)c(O)c3oc-2c1O | 0.0947 µM (active) | 
2 | C#CCC(C(=O)OC)(C(=O)OC)C(C[N+](=O)[O-])c1ccccc1 (stereo unspecified) |  | 1.76% [at 12.4 µM] (inactive)
3 | Cc1ccccc1NC(=O)CN1C(=O)N/C(=C\c2cccn2-c2cccc(C(=O)O)c2)C1=O | 3.16 µM (active) | 
4 | CCCN1[C@H](C(=O)OC)C[C@@]2(O)[C@@H](O)[C@@H](O)[C@@H](O)C[C@@H]12 |  | 14.8% (inactive)
5 | CCCCCCCC[C@@H](O)/C=C/C=C/C=C\[C@@H](O)CCCC(=O)O |  | -7.47% (inactive)
6 | C#CCOCCOCCOCCNc1nc(N2CCN(C(=O)[C@H](Cc3ccc(O)cc3)n3cc(C(N)CC(C)C)nn3)CC2)nc(N2CCN(C(=O)[C@H](CCC(=O)O)n3cc(C(N)[C@H](C)CC)nn3)CC2)n1 (stereo partly specified) |  | -11.9% (inactive)
7 | CC1CCCN(C(=O)c2cc(-c3ccco3)nc3ccccc23)C1 (stereo unspecified) |  | 17.7% (inactive)
8 | Nc1ccc2nc3c(=O)[nH]c(=S)[nH]c3nc2c1 | 0.501 µM (active) | 
9 | Cc1cc(C)c2nc(-c3ccco3)cc(C(=O)O)c2c1 | 7.08 µM (active) | 
10 | CN1CCCC1CCO[C@@](C)(c1ccccc1)c1ccc(Cl)cc1 (stereo partly specified) |  | 0.95% (inactive)
11 | O=C(c1cc(-c2ccco2)nc2ccccc12)N(Cc1nnc(-c2ccc(Cl)cc2)o1)C1CC1 |  | -25.3% (inactive)
12 | C[C@@H]1O[C@@H](OC[C@H]2O[C@@H](Oc3cc(O)c4c(c3)O[C@H](c3ccc(O)c(O)c3)CC4=O)[C@H](O)[C@@H](O)[C@@H]2O)[C@H](O)[C@H](O)[C@H]1O |  | -10.7% (inactive)
13 | CCC[C@@H]1C[C@@]1(CCC)C(NS(=O)(=O)c1cccc2cccnc12)c1ccc(Cl)cc1 (stereo partly specified) |  | 14.7% (inactive)
14 | COc1ccc(-c2oc3cc(OC)ccc3c2C(=O)c2ccc(C#N)cc2)cc1 |  | -7.81% (inactive)
15 | COC(=O)C1=C(C)N(Cc2ccccc2)C2=C3C(=O)N(c4ccccc4)C(=O)C3[C@@](O)(C(=O)OC)C(=O)N2C1c1ccccc1 (stereo partly specified) |  | -8.1% [at 12.4 µM] (inactive) and -10.6% [at 12.4 µM] (inactive)
16 | C#CCOCCOCCOCCNc1nc(N2CCN(C(=O)C(Cc3ccc(O)cc3)n3cc(C(N)CC(C)C)nn3)CC2)nc(N2CCN(C(=O)C(Cc3ccc(O)cc3)n3cc(C(N)C(C)CC)nn3)CC2)n1 (stereo unspecified) | 31.6 µM (active) | 
17 | Cn1c(SCC(=O)N/N=C/c2ccc(O)c(O)c2)nc2ccccc21 |  | -9.26% (inactive)
18 | CC(=O)OCC1OC(C#CCCCc2ccccc2)C=CC1OC(C)=O (stereo unspecified) |  | 10.7% [at 12.4 µM] (inactive) and -3.91% [at 12.4 µM] (inactive)
19 | O=c1c(O)c(Br)ccc2c(Br)c(O)c(O)c(O)c12 | 1.12 µM (active) | 
20 | CCOc1cc(/C=N/NC(=O)CN2CCCCC2)ccc1O |  | 32% (inactive)
21 | COC(=O)C1=C(C(=O)OC)[C@@H]2N(C)c3ccccc3[C@@]23C[C@@H](C(=O)OC)N(S(=O)(=O)c2cccs2)C3=N1 |  | -14.4% [at 12.4 µM] (inactive)
22 | CC(C)CN1CCc2nc(-c3ccccc3)c3c(c2C1)COC(C)C3 (stereo unspecified) |  | 8.68% [at 12.4 µM] (inactive)
23 | O=C(c1cccc(F)c1)N1CCC2(CCCN(Cc3ccncc3)C2)CC1 |  | -0.987% (inactive)
24 | CC1(C)C=CC(=O)[C@]2(C)C1CC(=O)[C@]1(C)C2CC[C@@]2(C)C(c3ccoc3)OC(=O)C3OC321 (stereo partly specified) |  | 0.648% (inactive)
25 | Nc1ncn(C2OC(CO)C(O)C2O)c(=O)n1 (stereo unspecified) |  | -0.222% (inactive)
26 | COCCNc1ncnc2ccc(-c3cccnc3)cc12 |  | -1.42% (inactive)

Row | Structure (SMILES) | Potency | activity change, negative = inhibition
27 | CN1[C@H]2CC(OC(=O)[C@@H](CO)c3ccccc3)C[C@H]1[C@H]1O[C@H]12 (stereo partly specified) |  | -4.8% [at 21 µM] (inactive)
28 | CC1=C2[C@@H](O)[C@H]([C@@H](C)C(=O)NCCC(C)C)CC[C@@]2(C)C=CC1=O |  | -2.86% (inactive)
29 | Cc1ccc(CCC(=O)Nc2ncc(Cc3cc(Cl)ccc3Cl)s2)o1 |  | -4.89% (inactive)
30 | CC(C)C(N)C(=O)OCCOCn1cnc2c(=O)[nH]c(N)nc21 (stereo unspecified) |  | 3.96% (inactive)
31 | C=CCOC(=O)NC(c1ccc(F)c(F)c1)C(C(=O)COC)C(=O)OC (stereo unspecified) | inactive | 
32 | Cc1ccc(Cc2cnc(N)s2)o1 | 28.2 µM (active) | 
33 | Cc1ccccc1NC(=O)CSC(=O)c1ccccc1 |  | 8.15% (inactive)
34 | O=C1N/C(=C/c2cccn2-c2ccccc2)C(=O)N1c1cccc(Cl)c1 |  | 6.35% (inactive)
35 | N#Cc1cccc(-c2ccc3ncnc(NCc4cccs4)c3c2)c1 |  | 0.81% (inactive)
36 | Cc1ccc(-c2nn(CC(C)(C)C)c3ncnc(N)c23)cc1 |  | -2.29% (inactive)
37 | C=CC(COCc1ccccc1)N(Cc1ccccc1)S(=O)(=O)c1ccccc1Br (stereo unspecified) | inactive | 
38 | CC(C)=CCC[C@]1(C)[C@@H](CC=C(C)C)C[C@@]2(CC=C(C)C)C(=O)[C@]1(C(=O)C(C)C)C(=O)C(CC=C(C)C)=C2O |  | -2.28% (inactive)
39 | O=C(c1ccncc1)N1CCC2(CCN(Cc3cc(C(F)(F)F)cc(C(F)(F)F)c3)CC2)CC1 |  | 2.27% (inactive)
40 | C=CCCN(C(Cc1ccccc1)C(=O)OC)S(=O)(=O)c1cc(Br)ccc1Br (stereo unspecified) |  | -1.9% (inactive)
41 | COC(=O)[C@@]1(Cc2ccccc2)[C@H]2c3cc(C(=O)N(C)C)n(CCSCCO)c3C[C@H]2CN1C(=O)c1ccccc1 |  | -0.311% (inactive)
42 | Cc1nccn1CC(=O)N/N=C/c1ccc(O)c(O)c1 | 25.1 µM (active) | 
43 | COC(=O)[C@@]1(Cc2ccc(F)cc2)[C@@H]2[C@@H](CC(=O)[C@H]2CC(=O)C(=O)N2CCCC2)CN1C(=O)c1ccccc1 |  | -5.41% (inactive)
44 | C#CCOCCOCCOCCNc1nc(N2CCN(C(=O)[C@H](CCCCN)n3cc([C@@H](N)C(C)CC)nn3)CC2)nc(N2CCN(C(=O)[C@H](Cc3ccc(O)cc3)n3cc([C@@H](N)C(C)CC)nn3)CC2)n1 (stereo partly specified) |  | 24.6% (inactive)
45 | CC(=O)OCC(=O)C1CCC2C3CCC4=CC(=O)CC[C@@]4(C)C3CC[C@]12C (stereo partly specified) |  | 1.89% (inactive)
46 | COC(=O)[C@@]1(Cc2ccccc2)[C@H]2c3cc(C(=O)N4CCCC4)n(Cc4ccc(C)o4)c3C[C@H]2CN1C(=O)c1ccccc1 |  | -5.54% (inactive)
47 | CC(=O)CC(C)C |  | -0.561% (inactive)
48 | Cc1ccc(Br)cc1 |  | -0.853% (inactive)
49 | CC(N)(C(=O)O)c1ccc(-c2nn[nH]n2)cc1 (stereo unspecified) |  | 7.06% (inactive)
50 | COc1c(O)c2c(=O)cc(OC)c3c4c(OC)cc(=O)c5c(O)c(OC)c6c(c(c1C[C@@](C)(O)[C@H]6C(C)=O)c23)c54 |  | -10.2% (inactive)
51 | C=CCCN(Cc1ccccc1)S(=O)(=O)c1ccccc1Br | inactive and 199 nM (active) | 
